# MITF primary – MITF inhibitors, primary screen, biochemical, AlphaScreen, human; AID 1259374, 2018; AlphaScreen MITF homodimerization, bead proximity signal; hit rate 0.91% among 650,000; inhibition, % at 2.6 µM; in the data active = inhibition above about 50%
# GPR151 ag – activators of human GPR151, primary screen, cell-based, PathHunter beta-arrestin, luminescence. G-protein coupled receptor 151 (Homo sapiens), Q8TDV0. PathHunter beta-arrestin GPR151 cells. activation, % at 11.2 µM. hit rate 1% among 650,000. AID 1508602, 2020; in the data active = activation above about 4.9%
# Target sequence (Q8TDV0 whole entry, looked up): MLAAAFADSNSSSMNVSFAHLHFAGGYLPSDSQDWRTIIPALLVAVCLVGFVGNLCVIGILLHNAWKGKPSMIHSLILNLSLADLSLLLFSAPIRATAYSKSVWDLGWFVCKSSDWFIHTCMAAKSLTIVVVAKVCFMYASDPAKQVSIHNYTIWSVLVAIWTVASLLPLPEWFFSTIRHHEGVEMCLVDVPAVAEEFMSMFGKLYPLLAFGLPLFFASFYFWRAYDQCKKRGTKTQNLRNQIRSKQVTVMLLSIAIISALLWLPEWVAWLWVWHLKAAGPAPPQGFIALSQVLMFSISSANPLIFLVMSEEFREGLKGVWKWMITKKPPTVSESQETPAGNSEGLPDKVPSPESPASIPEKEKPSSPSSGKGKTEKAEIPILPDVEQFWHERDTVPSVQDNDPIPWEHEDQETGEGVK
# TEAD-YAP block – TEAD-YAP interaction inhibition, primary screen, TEAD-YAP interaction inhibitor project, luminescence, HEK-TIYL cells; hit rate 1.4% among 640,000; TEAD-Gal4/YAP UAS-luciferase luminescence; AID 1259422, 2018; inhibition, % at 9.12 µM; in the data active = inhibition above about 32%
# FBW7 activator – FBW7 E3 ligase activators, primary screen, biochemical, AlphaScreen, human; AlphaScreen FBW7–phospho-cyclin E peptide binding, activator screen; F-box/WD repeat-containing protein 7 (Homo sapiens), Q969H0; hit rate 0.13% among 650,000; normalized activity (activation), % at 26.1 µM; AID 1259310, 2017; in the data active = normalized activity above about 1.9%;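 also: purified mutant Fbw7 with reduced substrate affinity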
# A number is an active result; - = inactive. A selection: hits, their analogues and other compounds. The true share with any hit is near 3.5%.
SMILES,MITF primary,GPR151 ag,TEAD-YAP block,FBW7 activator
CCN(CC)C(=O)c1ccc2nc(NC(=O)c3ccc([N+](=O)[O-])cc3)sc2c1,-,-,83.6,-
CCOc1ccccc1NC(=O)CSc1nc2cc3c(cc2cc1C#N)OCCO3,-,-,52.9,-
COC(=O)C1=CN(CC2CCCO2)C=C(C(=O)OC)C1c1ccc(F)cc1 (stereo not drawn),-,-,-,-
CCCNc1ccnc2c(-c3cccc(C(=O)O)c3)cnn12,-,-,103,-
Cc1cc(C)c2c(n1)nn1c(NCc3ccco3)cc(C)nc21,-,-,-,254
c1ccc(-c2nc(NC3CC3)cc(-c3cccnc3)n2)nc1,-,-,44,-
COc1ccc(-c2nc(-c3ccccn3)no2)cc1,-,-,97,-
COc1ccccc1NC1=C(N2CCCCC2)C(=O)c2ccccc2C1=O,-,-,62,-
Clc1cccc(CO/N=C2\CCCc3nonc32)c1,-,-,-,-
Cc1ccc(-c2cccc3cnc(Nc4cccc(C(=O)N5CCOCC5)c4)nc23)cn1,-,-,32.4,-
O=C(CN1C(=O)COc2cc(S(=O)(=O)N3CCCCC3)ccc21)NC1CCCCCC1,-,-,-,-
CCOC(=O)N1CCc2c(sc(NC(=O)/C=C/c3cccs3)c2C#N)C1,-,-,49,-
N/C(=N\N=C/c1ccc(O)cc1)c1ccccn1,-,-,93,-
CC(N)(Cc1ccc(O)c(O)c1)C(=O)O (stereo not drawn),56,-,-,-
CC(=O)c1cccc(-c2cnn3c(N4CCN(c5ccccn5)CC4)ccnc23)c1,-,-,-,1.9
Cc1c(C(=O)OCCOc2ccccc2)[nH]c2c1C(=O)CCC2,-,-,43,-
COc1ccccc1NC(=O)N1CCC(Oc2ccc(-c3ccc(N(C)C)nc3)cc2)CC1,-,-,35,-
c1ccc(CN2CCC(Nc3nc(Nc4ccccc4)nc4c3ncn4C3CCCCC3)CC2)cc1,-,-,-,-
CC1=NN(c2ccccc2)C(=O)/C1=C/c1cccn1-c1ccccc1,64.2,-,-,-
CN1CCC(N(C)Cc2ccc(F)cc2)CC1,-,-,-,-
CC(C)(C)Nc1ncnc2c1cnn2-c1ccc(Cl)cc1,-,-,51,-
CCCCN1C(=O)c2cccc3c(N4CCCC4)ccc(c23)C1=O,-,-,-,-
COc1ccc(CCNC(=O)Cc2csc(Nc3ccccc3)n2)cc1,-,-,-,-
Cc1cc(OCC(=O)Nc2c(C)nn(Cc3ccc(F)cc3)c2C)ccc1[N+](=O)[O-],-,-,54,-
Cc1ccc(C)c(-c2nc3cc(N)ccc3o2)c1,-,-,36.8,-
SMILES,MITF primary,GPR151 ag,TEAD-YAP block,FBW7 activator
CCOc1ccccc1CN1CCNC(=O)C1CC(=O)NCc1ncccc1C (stereo not drawn),-,-,-,-
CCOC(=O)C1CCN(c2ccc3nncn3n2)CC1,-,-,-,-
Cc1ccc(C(=O)COC(=O)c2ccccc2[N+](=O)[O-])cc1,-,-,90,-
COc1ccc(/C=C/C(=O)NCc2ccccn2)cc1,-,-,-,-
Cc1c(C(=O)O)cccc1-c1ccc(/C=C(\C#N)C(=O)NCc2ccco2)o1,-,-,-,-
Cc1cc(Br)cc(C)c1NC(=O)CSCC(=O)Nc1ccccc1,-,-,-,-
CSCCCNC1CCN(c2ccc(C(=O)N3CCc4ccccc4C3)cc2)CC1,-,-,-,-
COc1cccc2c(SCC(=O)Nc3ccc4c(c3)OCCO4)nccc12,-,-,50.9,-
CSc1ccc2nc(NC(=O)c3ccccc3C)sc2c1,-,-,-,-
Cc1ccccc1CSc1nc2ccccc2c(=O)n1CC1CCC(C(=O)NCCc2ccccc2)CC1 (stereo not drawn),-,-,-,-
COc1cc(/C=N/Nc2ccccc2C)cc([N+](=O)[O-])c1O,-,-,-,-
Cc1ccc(C(=O)Nc2ccc(S(=O)(=O)NCc3ccccc3)cc2)cc1,-,-,32,-
CC(=O)N1CCc2c(sc(NC(=O)CSc3ccccc3)c2C(N)=O)C1,-,-,-,-
O=C1NC2(CCN(C(=O)c3nccc4ccccc34)CC2)Nc2ccc(Cl)cc21,-,-,77.6,-
O=S(=O)(Nc1cccc(N2CCC(NCCc3ccco3)CC2)c1)c1ccc(F)cc1,61,-,-,-
Cc1sc2ncnc(NCCc3ccc(S(N)(=O)=O)cc3)c2c1C,-,-,36.8,-
CCOC(=O)c1c(-c2cnn(C)c2)ccc2cnc(Nc3ccc(-n4cnc(N5CCOCC5)n4)cc3)nc12,-,-,98,-
COc1ccc(CCNc2nc(N3CCCC3CO)nc3c2ncn3-c2ccccc2)cc1 (stereo not drawn),-,-,-,-
O=C1NC(=O)N(c2ccc([N+](=O)[O-])cc2)C(=O)/C1=C/c1ccc(O)c(Br)c1,-,-,-,-
COc1cccc(NC(=O)CSc2nc(NC3CCCCC3)c3ccccc3n2)c1,-,-,43.6,-
Cc1cc(OCC(=O)N/N=C/c2ccc(I)o2)ccc1Cl,-,-,-,-
COC(=O)Nc1ccc(S(=O)(=O)N2c3ccccc3CCC2C)cc1 (stereo not drawn),-,-,53,-
CCOC(=O)Cn1cc(C(=O)OC)c2ccccc21,-,-,-,2.3
CCOc1cc(CN2CCN(Cc3cccc(OC)c3)CC2)ccc1OC,-,-,-,-
COc1cccc(C(=O)Nc2cc(C)on2)c1,-,-,-,-
SMILES,MITF primary,GPR151 ag,TEAD-YAP block,FBW7 activator
CCOc1ccc(N2C(=O)C3C4c5ccccc5C(C(C)=O)(c5ccccc54)C3C2=O)cc1 (stereo not drawn),-,-,-,-
Nc1ccc2oc(-c3cc(I)ccc3Cl)nc2c1,-,-,34,-
CCCNc1ccnc2c(-c3ccc(N)cc3)cnn12,-,-,76,-
CC(C)(C)C1CCC(OC(=O)Nc2ccccc2)CC1 (stereo not drawn),-,-,-,-
Cc1ccc(/C(O)=C2/C(=O)C(=O)N(CCCC(=O)O)C2c2ccc(C(C)C)cc2)cc1 (stereo not drawn),-,-,-,-
Cc1cc(/C=N/n2cnnc2)c(C)n1-c1ccc(Cl)cc1,-,-,-,-
CCN(CC)c1cc(Nc2ccc(C)c(Cl)c2)c([N+](=O)[O-])c2nonc12,-,-,-,-
O=C(Nc1cc(Cl)ccc1Cl)/C(=C/c1cccc([N+](=O)[O-])c1)NC(=O)C1CCCCC1,-,-,-,-
Cc1cc(NC(=O)CSc2nc3ccccc3c(=O)n2CCCN2CCC(C)CC2)n[nH]1,-,-,85,-
CCN(CC)c1ccc2cc(C(=O)Nc3cccc(C)c3)c(=N)oc2c1,-,-,-,2.4
O=C(/C=C/c1cccs1)N1CCN(C(=O)/C=C/c2cccs2)CC1,-,-,-,-
N#Cc1ccccc1OCC(=O)NC(=O)NC1CCCC1,-,-,62.4,-

# Compound activity from PubChem.
